# Laboratory results published in PubChem BioAssay (NCATS).
# Results filed as inconclusive are left out. Calls of active or inactive are those of the source. Unless noted, the call rests on the fitted dose curve; in most records, active means well fitted curve in the direction sought with a large enough effect; inconclusive means small, poorly fitted or top-dose-only effect, or another doubt; inactive means no such curve, though single readings can be large; an effect the other way counts as inactive or inconclusive.
# Legend:
# [1] = qHTS profiling for inhibitors of Plasmodium falciparum (3D7) proliferation (AID 743322);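 further: infected erythrocytes exposed to compound for 72 h before lysis; 100% = DMSO vehicle wells and 0% = 0.29 µM artemisinin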; conditions: P. falciparum 3D7 proliferation; at 28.7 µM (top of the series)
# Procedure, shortened: (§1)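 Parasite DNA was quantified by SYBR Green I fluorescence (ex 485, em 535 nm) after overnight lysis in saponin/Triton buffer at room temperature. Cultures at 0.3% parasitemia and 2.5% hematocrit were first exposed to compound for 72 h at 37 C; signals were normalised to artemisinin (0.29 uM) and vehicle wells.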
# [2] = qHTS profiling for inhibitors of Plasmodium falciparum (DD2) proliferation (AID 743323; call rule not given here); conditions: lower = more inhibition; at 28.7 µM (top of the series)
# Procedure, shortened: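 Parasite proliferation measured via DNA-dye fluorescence, as uninfected erythrocytes lack DNA. Cultures at 0.3% parasitemia and 2.5% hematocrit incubated 72 h with compound; signal scaled between vehicle and 0.29 uM artemisinin wells.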
# [3] = qHTS profiling for inhibitors of Plasmodium falciparum (HB3) proliferation (AID 743324); conditions: Plasmodium falciparum HB3 blood-stage proliferation; at 28.7 µM (top of the series);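 further: 100% = DMSO vehicle wells and 0% = artemisinin-treated control wells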
# Procedure, shortened: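 SYBR Green fluorescence (485 ex/535 em) of lysed cultures, incubated overnight at room temperature in the dark, quantifies parasite DNA. Infected erythrocytes at 0.3% parasitemia and 2.5% hematocrit were exposed 72 h; values normalized to DMSO and 0.29 uM artemisinin controls.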
# [4] = target: Calcium and integrin-binding protein 1 (Homo sapiens) (UniProt Q99828); test: Primary qHTS for Identification of Calcium Integrin Binding Protein 1 (CIB1) Competitor (AID 1508620);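 further: GST tagged CIB1 binding a fluorescein labelled alphaIIb integrin peptide tracer; top concentration of the series differs between compounds; on the % scale 0 is the no-effect control and ±100 the full control effect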
# Sequence of Calcium and integrin-binding protein 1 (Homo sapiens) (Q99828 whole entry, looked up): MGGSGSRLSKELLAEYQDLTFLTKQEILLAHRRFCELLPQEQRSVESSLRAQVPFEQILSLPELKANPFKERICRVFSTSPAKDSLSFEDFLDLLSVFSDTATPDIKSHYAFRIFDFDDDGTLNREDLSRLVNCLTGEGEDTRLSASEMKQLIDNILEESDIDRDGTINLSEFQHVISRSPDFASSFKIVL
# Procedure, shortened: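 Fluorescence polarization competition: GST-tagged CIB1 (1 uM final) preincubated with compound 15 min at room temperature, then FITC-labelled alphaIIb peptide (100 nM final) added. After 15 min at room temperature, polarization read at Ex 480/Em 540.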
# [5] = qHTS profiling of the MIPE4 collection as inhibitors of Plasmodium falciparum (3D7) proliferation (AID 743344; call rule not given here;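 further: scaled between DMSO vehicle wells and 0.29 µM artemisinin as full inhibition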); conditions: P. falciparum 3D7 in erythrocytes, SYBR Green DNA fluorescence, 72 h; at 28.5 µM (top of the series)
# Procedure, shortened: as §1
# [6] = qHTS profiling of the MIPE4 collection as inhibitors of Plasmodium falciparum (DD2) proliferation (AID 743345; call rule not given here); conditions: P. falciparum Dd2 in erythrocytes, SYBR Green DNA, 72 h; at 28.5 µM (top of the series)
# Procedure, shortened: as §1
# [7] = qHTS profiling of the MIPE4 collection as inhibitors of Plasmodium falciparum (DD2) proliferation (Rep 2) (AID 743346; call rule not given here); conditions: P. falciparum Dd2 in erythrocytes, SYBR Green DNA, 72 h; at 28.5 µM (top of the series)
# Procedure, shortened: as §1
# [8] = qHTS profiling of the MIPE4 collection as inhibitors of Plasmodium falciparum (HB3) proliferation (AID 743347; call rule not given here;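 further: plate controls were DMSO vehicle wells for no effect and artemisinin wells for full effect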); conditions: P. falciparum HB3 in erythrocytes, SYBR Green DNA, 72 h; at 28.5 µM (top of the series)
# Procedure, shortened: as §1
# [9] = target: Ubiquitin carboxyl-terminal hydrolase 2 (Homo sapiens) (UniProt O75604); test: qHTS for Inhibitors of Ubiquitin-specific Protease USP2a Using CHOP2 as the Reporter: K484 Substrate (AID 652173);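 further: cleavage of internally quenched K48 di-ubiquitin substrate measured as rising fluorescence over time; potency means the concentration at half of the fitted maximal effect; nearly all actives have a fitted effect of over 70% in size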
# Sequence of Ubiquitin carboxyl-terminal hydrolase 2 (Homo sapiens) (O75604 whole entry, looked up): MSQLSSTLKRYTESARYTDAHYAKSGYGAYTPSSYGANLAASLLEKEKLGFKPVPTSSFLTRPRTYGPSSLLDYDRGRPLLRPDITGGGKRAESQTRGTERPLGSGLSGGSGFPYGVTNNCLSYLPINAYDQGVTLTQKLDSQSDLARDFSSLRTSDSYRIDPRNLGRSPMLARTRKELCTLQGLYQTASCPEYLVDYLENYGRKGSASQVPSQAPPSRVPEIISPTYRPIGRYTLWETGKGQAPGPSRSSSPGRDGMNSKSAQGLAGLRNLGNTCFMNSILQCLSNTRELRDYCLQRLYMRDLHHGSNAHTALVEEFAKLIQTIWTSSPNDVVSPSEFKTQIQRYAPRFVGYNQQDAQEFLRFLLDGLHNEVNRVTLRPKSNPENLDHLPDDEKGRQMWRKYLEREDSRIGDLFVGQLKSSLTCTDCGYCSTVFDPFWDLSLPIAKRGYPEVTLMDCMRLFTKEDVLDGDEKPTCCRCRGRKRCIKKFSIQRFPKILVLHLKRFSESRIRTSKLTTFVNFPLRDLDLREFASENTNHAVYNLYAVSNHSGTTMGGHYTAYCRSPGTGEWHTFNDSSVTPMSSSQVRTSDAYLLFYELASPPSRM
# Procedure, shortened: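 Kinetic fluorescence (Ex 525/Em 598) tracked cleavage of an internally quenched K48 di-ubiquitin substrate, added as a 100 nM solution. The enzyme was added as a 5 nM USP2 solution before compound pinning, with no-enzyme controls. Buffer: Tris pH 8, beta-mercaptoethanol, CHAPS.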
structure (smiles),measurement,setting,value
O=C([C@@H](Cc1ccc(O[S+](=O)([O-])c2cccnc2)cc1)N[S+](=O)([O-])c1cccc2cccnc12)N1CCN(c2ccccc2)CC1,remaining parasite growth % (stronger effect = lower value),[1],-1.01%
same,"activity, percent of control",[2],0.464%
same,"remaining proliferation (% of control), lower = more inhibition",[3],0.336%
same,Potency,[4],inactive
O=C(Nc1ccc(-c2ccccc2)cc1)[C@H](Cc1ccc(O[S+](=O)([O-])c2cccc3cnccc23)cc1)N[S+](=O)([O-])c1cccc2cnccc12,"parasite growth, % of DMSO control",[5],5.02%
same,"parasite growth remaining, % of DMSO control (lower = more inhibition)",[6],10.4%
same,"parasite growth, % of control (lower = inhibition)",[7],17.5%
same,"growth, % of control",[8],6.38%
same,Potency,[4],inactive
N[C@@H](Cc1ccc(OS(=O)(=O)c2cccnc2)cc1)C(=O)N1CCN(c2ccccc2)CC1,remaining parasite growth % (stronger effect = lower value),[1],41.2%
same,"activity, percent of control",[2],15.1%
same,"remaining proliferation (% of control), lower = more inhibition",[3],27.8%
same,Potency,[4],inactive
Cc1ccc(S(=O)(=O)Nc2cccc(C(=O)Nc3nc(-c4ccc(Cl)cc4)cs3)c2)cc1,Potency,[9],2.43 µM (active)
same,Potency,[4],inactive
Cc1ccc(S(=O)(=O)Nc2cc(Br)ccc2C(=O)Nc2nc(-c3ccccc3)cs2)cc1,Potency,[9],1.09 µM (active)
same,Potency,[4],inactive
O=C(Nc1nc(-c2ccccc2)cs1)c1ccncc1NS(=O)(=O)c1cccnc1,Potency,[9],2.73 µM (active)
same,Potency,[4],inactive
COC(=O)c1ccc(NC(=O)c2cc(-c3ccc(C)c(C)c3)nc3ccccc23)cc1,Potency,[9],19.3 µM (active)
same,Potency,[4],inactive
CNC1CCC(N(Cc2ccc(OC)c(-c3ccc(C#N)cc3)c2)C(=O)c2sc3ccccc3c2Cl)CC1 (stereo not drawn),remaining parasite growth % (stronger effect = lower value),[1],-1.61%
same,"activity, percent of control",[2],-0.637%
same,"remaining proliferation (% of control), lower = more inhibition",[3],-1.57%
same,Potency,[4],inactive
Cc1ccc(C(=O)[C@H]2CC[C@@H](C(=O)Nc3ccc(S(=O)(=O)Nc4nccs4)cc3)C2)cc1C,Potency,[9],3.85 µM (active)
same,Potency,[4],inactive
O=C1CC(c2ccccc2)Cc2[nH]c(=O)c(-c3nc(-c4ccc(F)cc4)cs3)cc21 (stereo not drawn),Potency,[9],17.2 µM (active)
same,Potency,[4],inactive
CN1CCN(C(=O)[C@H](Cc2ccc(O[S+](=O)([O-])c3cccc4cnccc34)cc2)N[S+](=O)([O-])c2cccc3cnccc23)CC1,remaining parasite growth % (stronger effect = lower value),[1],10.3%
same,"activity, percent of control",[2],9.98%
same,"remaining proliferation (% of control), lower = more inhibition",[3],5.8%
same,Potency,[4],inactive
